Assay outcomes deposited in PubChem by several laboratories.
The list is not random: actives were taken first. Their share in the collection is about 4.1%.
TROY NFkB inh = TROY signaling inhibition; Q293 LMP1-TROYcd NF-kB luciferase reporter, 4 h; inhibition, % at 10 µM; hit rate 0.98% among 360,000; AID 1347056;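 active means compounds whose plate-normalised and pattern-corrected inhibition of the luciferase reporter signal at the single screening dose is 50% or more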
Peg3 prom inh = inhibitors of Peg3 promoter | HeLa PEG-Prom luciferase reporter, luminescence, overnight | hit rate 1.7% among 360,000 | AID 588405 | inhibition, % at 20 µM;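 active means inhibition of at least 50% at 20 µM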
TWEAK-Fn14 inh = inhibitors of TWEAK-Fn14 interaction signaling; TWEAK-stimulated Fn14 reporter cells, luciferase luminescence, 8 h; inhibition, % at 10 µM; hit rate 2% among 360,000; AID 1159606; in the data active means inhibition above about 50%
LMP1 NFkB inh = reduces LMP1-driven NF-kappaB luciferase signal. AID 504558. hit rate 0.69% among 350,000. inhibition, % at 12.5 µM. LMP1-induced NF-kappaB luciferase reporter cells, luminescence; in the data active means inhibition above about 41%;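 further: 0% = neutral control wells and 100% = reference inhibitor control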
Shn3 3UTR inh = Schnurri-3 reporter inhibition in Clone20 osteoblasts; hit rate 0.52% among 360,000; Clone20 osteoblast Shn3 3'UTR firefly luciferase, 24 h; inhibition, % at 12.5 µM;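 active means mean inhibition of at least 75% with every replicate also reaching 75%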;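 further: 0% = median of neutral control wells and 100% = pilot-screen positive control compound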
TRPM1 prom inh = inhibitors of MITF-driven TRPM1 promoter in melanoma cells. SK-MEL-5 TRPM1 promoter luciferase, 24 h. inhibition, % at 12.5 µM. hit rate 0.83% among 330,000. AID 488899;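 active means mean inhibition across replicates of 60% or more, whatever share of single replicates reaches that level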
Numbers without * were called inactive; ? = inconclusive; . = not tested or not shown.

SMILES	TROY NFkB inh	Peg3 prom inh	TWEAK-Fn14 inh	LMP1 NFkB inh	Shn3 3UTR inh	TRPM1 prom inh
CC(=O)c1cccc(NC(=O)CSc2nc(N3CCCCC3)nc(N3CCCCC3)n2)c1	56.7*	-55.6	54.3*	-36.1	-14.7	-19.7
O=C(O)c1ccc(S(=O)(=O)N2CCSCC2)cc1	-3.9	18.2	9.1	-6.7	-59.4	6.7
CC1(Cc2ccc(Cl)cc2)C(=O)Nc2ccc(-c3ccc(F)c(Cl)c3)cc21 (stereo not drawn)	-0.6	7.4	2.7	.	13.8	.
NC(=O)[C@H]1CC2(CC(c3cccc(NC(=O)COc4ccc(Cl)cc4)c3)=NO2)CN1C(=O)C(c1ccccc1)c1ccccc1 (stereo partly drawn)	32.7	39.5	56.8*	11.1	-1.5	44.7
CCN(CC)c1ccc(/C=C/c2ccc3ccc(OC)cc3[n+]2CC)cc1	44.8	47.3	62.7*	35.4	86.6*	81.1*
CC(=O)/C(N=Nc1ccc2c(c1)OCO2)=C(\C)O	-12.1	-167.6	25.1	-22.2	-13.3	-48.2
CC1CNC(=S)N(c2ccccc2)C1=O (stereo not drawn)	-2.4	62.3*	14.3	2.4	63.1	-6.6
CC1C(=O)N2CCCc3cc(S(=O)(=O)N4CCN(c5cccc(Cl)c5)CC4)cc1c32 (stereo not drawn)	7.7	7.0	6.3	-2.4	23.0	-2.6
CCOC(=O)C1(Cc2ccc(Cl)cc2)CCN(C(C)Cc2ccc(O)c(OC)c2)CC1 (stereo not drawn)	26.6	8.9	33.6	12.2	92.1*	4.8
CCCCCCCCCn1ccc(=N)cc1	54.1*	31.9	37.1	28.5	59.1	64.8*
COc1ccccc1NC(=O)Nc1nc(CC(=O)Nc2ccc(N(C)C)cc2)cs1	3.8	-161.0	4.4	-2.0	-50.2	-12.0
COCC(C)n1c(C)cc(C(=O)COC(=O)c2c(NC(C)=O)sc(C)c2C)c1C (stereo not drawn)	65.0*	2.4	15.2	14.0	36.6	1.5
COc1ccc(-c2[nH]ncc2CNC(C)CCn2cccn2)c(F)c1 (stereo not drawn)	-3.5	-8.9	18.3	-3.2	-7.4	-0.4
CC1CC(=O)C(C(C2=C(O)CC(C)CC2=O)c2ccccc2)=C(O)C1 (stereo not drawn)	-0.2	9.9	4.4	-5.3	-7.0	7.5
Cc1cc(C(=O)NCCCN(C)C)c2ccccc2n1	7.7	9.3	-3.3	-0.9	5.1	-19.7
COc1ccc(CNC(=O)Cn2nc(C(F)(F)F)c3c2CCC3)cc1	-3.7	-174.8	-16.4	-11.3	3.4	-5.3
COc1ccc(-c2[nH]ncc2CNC(C)c2cn(C)nc2C)c(F)c1 (stereo not drawn)	-15.9	1.3	65.4*	-1.7	10.9	9.7
O=C(c1ccccc1)c1nn(-c2ccc(Cl)cc2)c(=O)cc1C(F)(F)F	-48.0	78.7*	74.0*	64.2*	73.9	24.1
O=C(NC(c1ccccc1)c1ccc2ccccc2n1)C1CCN(CCOc2ccc(Cl)cc2Cl)CC1 (stereo not drawn)	34.6	102.0*	13.9	.	-16.9	.
COc1cc(OC)c2c(-c3cccc(-c4ccc(OC)c(OC)c4)c3)cc(=O)oc2c1	15.6	-18.1	96.8*	22.1	10.2	?
O=C1c2cccc(NCCCNCCO)c2C(=O)c2cccc(NCCCNCCO)c21	-5.3	108.6*	-8.3	25.3	-49.1	85.8*
Nc1cccc2c1C(=O)N(C(=O)/C=C/c1cccc(Br)c1)C2=O	-15.6	54.1*	53.5*	-11.4	-4.2	27.5
CN(c1ccc(OCC(=O)Nc2nc(-c3ccccc3)cs2)cc1)S(=O)(=O)c1ccc(F)cc1	18.1	-7.4	55.2*	19.4	31.1	-6.4
COCCCN=C1NN=C(c2cc(C)n(-c3ccccc3)c2C)CS1	12.4	-141.8	27.6	-2.9	19.7	-1.3
CC(NC(=O)C1CCCC1)c1ccccc1 (stereo not drawn)	11.3	10.7	-3.9	6.3	2.9	5.6
SMILES	TROY NFkB inh	Peg3 prom inh	TWEAK-Fn14 inh	LMP1 NFkB inh	Shn3 3UTR inh	TRPM1 prom inh
NC(=O)C1CCN(CC(=O)NC(=O)NC2CCCC2)CC1	4.5	4.2	-3.0	4.8	-11.3	7.2
Cn1nc(-c2ccc(Cl)cc2)c2cc(C(=O)N3CCN(c4ccccn4)CC3)sc21	51.6*	36.0	78.6*	-1.9	82.7	33.8
O=C(CCl)Nc1ccc(S(=O)(=O)NC2=NCCCCC2)cc1	1.4	39.1	-0.1	-31.5	-22.1	21.4
Nc1nnc(SCC(=O)Nc2cccc(S(=O)(=O)N3CCCCC3)c2)s1	0.5	4.3	12.6	-5.2	1.1	0.7
CCCCOC(=O)Cn1c(=O)n(CC(=O)OCCCC)c2ccccc21	3.0	0.8	-11.9	1.8	-17.6	5.4
Cc1ccc(C(=O)NCC(=O)OCC(=O)c2cc(C)n(Cc3ccco3)c2C)cc1	-20.5	-11.1	-26.5	-1.7	-5.8	-5.9
CC(C)C[C@@H]1CN(CCCC[C@H]2CNC(=O)C(=O)N2CCC2CCCCC2)C(=O)C(=O)N1CCC1CCCCC1	-31.1	.	60.7*	.	.	.
CCC(C)C(NC(=O)CCC(=O)OCC(=O)[C@@]1(O)CCC2[C@@H]3CCC4=CC(=O)C=C[C@]4(C)C3[C@@H](O)C[C@@]21C)C(=O)O (stereo partly drawn)	11.0	10.6	-4.1	7.3	4.6	-14.4
CCCOc1ccc(-c2cc3onc(-c4ccccc4)c3c(=O)n2C)cc1	81.4*	-96.7	89.0*	-23.9	-18.8	-37.1
C#CCOCCOCCOCCNc1nc(N2CCN(C(=O)CCCCCCCCCCNC(=O)[C@H]([C@@H](C)CC)n3cc(CCCCCN)nn3)CC2)nc(N2CCN(C(=O)CCCCCCCCCCNC(=O)[C@H](CO)n3cc(CCCCCN)nn3)CC2)n1	20.8	99.3*	-21.4	6.3	29.6	81.6*
CC(C)C(NC(=O)C1(NC(=O)OCc2ccccc2)CCCC1)C(=O)O (stereo not drawn)	4.5	-4.7	11.6	1.5	-12.5	-1.3
CS(=O)(=O)c1ccc(Cl)c(NC(=O)COC(=O)Cc2c[nH]c3ccccc23)c1	13.6	7.9	8.5	-1.4	-11.2	7.5
COc1ccc(NC(=S)Nc2cccc([N+](=O)[O-])c2)cc1	-61.6	-47.9	-20.9	-2.3	-9.1	-6.4
COc1ccccc1Nc1nc(-c2sc(N)nc2C)cs1	-20.7	-47.9	1.2	-5.5	2.3	0.6
COc1ccc(/C=N/Nc2ccccn2)c(OC)c1OC	-14.1	-219.1	-41.8	-0.7	-71.0	-32.5
O=C(Nc1ccc2nc3n(c(=O)c2c1)CCCC3)c1cc([N+](=O)[O-])ccc1F	80.5*	111.0*	89.5*	1.9	91.3*	81.1*
O=C(COC(=O)C12CC3CC(CC(O)(C3)C1)C2)Nc1ccc(Br)cc1F	58.4*	-234.4	32.6	-31.1	-61.1	-127.8
CC1(C)CC=CC(COC(=O)c2ccccc2C(=O)O)C1 (stereo not drawn)	-30.4	-88.1	95.8*	-9.8	-44.6	-16.3
O=C(Cn1c(COc2ccccc2)nc2ccccc21)Nc1cc(Cl)ccc1Cl	-19.8	54.1*	-17.7	-77.6	13.6	0.1
CN(CCCC(=O)N1CCCC(C(N)=O)C1)S(=O)(=O)c1ccc(F)cc1 (stereo not drawn)	-6.8	-2.1	68.2*	1.6	3.4	-2.1
COc1ccc(CCNC(=O)c2ccc(OCc3c(C)noc3C)c(OC)c2)cc1	-5.8	5.7	9.3	9.6	-4.3	-6.5
